Test results taken from PubChem BioAssay AID449739 (Vanderbilt High Throughput Screening Facility, 2010).
In all, about 100,000 compounds went through this assay and about 4,200 (4.2%) were called active. The entries come from a sample that favours actives as a whole. Unmarked numbers belong to inactive results.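 The calls were made as follows: active = single-dose well whose peak fluorescence ratio is a statistical outlier from its plate by either plate-standardised score or position-corrected B-score; inactive = the rest.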

The compounds below were run against Voltage-dependent T-type calcium channel subunit alpha-1H (Homo sapiens) (UniProt O95180) (assay: Cav3.2 calcium influx blockers – cell-based, Fluo-4 calcium fluorescence, FDSS, MLSMR library, primary screen (AID 449739)). Settings: Cav3.2-expressing cells, at 10 µM, active compounds read low.
Voltage-dependent T-type calcium channel subunit alpha-1H (Homo sapiens), sequence (O95180 whole entry, looked up): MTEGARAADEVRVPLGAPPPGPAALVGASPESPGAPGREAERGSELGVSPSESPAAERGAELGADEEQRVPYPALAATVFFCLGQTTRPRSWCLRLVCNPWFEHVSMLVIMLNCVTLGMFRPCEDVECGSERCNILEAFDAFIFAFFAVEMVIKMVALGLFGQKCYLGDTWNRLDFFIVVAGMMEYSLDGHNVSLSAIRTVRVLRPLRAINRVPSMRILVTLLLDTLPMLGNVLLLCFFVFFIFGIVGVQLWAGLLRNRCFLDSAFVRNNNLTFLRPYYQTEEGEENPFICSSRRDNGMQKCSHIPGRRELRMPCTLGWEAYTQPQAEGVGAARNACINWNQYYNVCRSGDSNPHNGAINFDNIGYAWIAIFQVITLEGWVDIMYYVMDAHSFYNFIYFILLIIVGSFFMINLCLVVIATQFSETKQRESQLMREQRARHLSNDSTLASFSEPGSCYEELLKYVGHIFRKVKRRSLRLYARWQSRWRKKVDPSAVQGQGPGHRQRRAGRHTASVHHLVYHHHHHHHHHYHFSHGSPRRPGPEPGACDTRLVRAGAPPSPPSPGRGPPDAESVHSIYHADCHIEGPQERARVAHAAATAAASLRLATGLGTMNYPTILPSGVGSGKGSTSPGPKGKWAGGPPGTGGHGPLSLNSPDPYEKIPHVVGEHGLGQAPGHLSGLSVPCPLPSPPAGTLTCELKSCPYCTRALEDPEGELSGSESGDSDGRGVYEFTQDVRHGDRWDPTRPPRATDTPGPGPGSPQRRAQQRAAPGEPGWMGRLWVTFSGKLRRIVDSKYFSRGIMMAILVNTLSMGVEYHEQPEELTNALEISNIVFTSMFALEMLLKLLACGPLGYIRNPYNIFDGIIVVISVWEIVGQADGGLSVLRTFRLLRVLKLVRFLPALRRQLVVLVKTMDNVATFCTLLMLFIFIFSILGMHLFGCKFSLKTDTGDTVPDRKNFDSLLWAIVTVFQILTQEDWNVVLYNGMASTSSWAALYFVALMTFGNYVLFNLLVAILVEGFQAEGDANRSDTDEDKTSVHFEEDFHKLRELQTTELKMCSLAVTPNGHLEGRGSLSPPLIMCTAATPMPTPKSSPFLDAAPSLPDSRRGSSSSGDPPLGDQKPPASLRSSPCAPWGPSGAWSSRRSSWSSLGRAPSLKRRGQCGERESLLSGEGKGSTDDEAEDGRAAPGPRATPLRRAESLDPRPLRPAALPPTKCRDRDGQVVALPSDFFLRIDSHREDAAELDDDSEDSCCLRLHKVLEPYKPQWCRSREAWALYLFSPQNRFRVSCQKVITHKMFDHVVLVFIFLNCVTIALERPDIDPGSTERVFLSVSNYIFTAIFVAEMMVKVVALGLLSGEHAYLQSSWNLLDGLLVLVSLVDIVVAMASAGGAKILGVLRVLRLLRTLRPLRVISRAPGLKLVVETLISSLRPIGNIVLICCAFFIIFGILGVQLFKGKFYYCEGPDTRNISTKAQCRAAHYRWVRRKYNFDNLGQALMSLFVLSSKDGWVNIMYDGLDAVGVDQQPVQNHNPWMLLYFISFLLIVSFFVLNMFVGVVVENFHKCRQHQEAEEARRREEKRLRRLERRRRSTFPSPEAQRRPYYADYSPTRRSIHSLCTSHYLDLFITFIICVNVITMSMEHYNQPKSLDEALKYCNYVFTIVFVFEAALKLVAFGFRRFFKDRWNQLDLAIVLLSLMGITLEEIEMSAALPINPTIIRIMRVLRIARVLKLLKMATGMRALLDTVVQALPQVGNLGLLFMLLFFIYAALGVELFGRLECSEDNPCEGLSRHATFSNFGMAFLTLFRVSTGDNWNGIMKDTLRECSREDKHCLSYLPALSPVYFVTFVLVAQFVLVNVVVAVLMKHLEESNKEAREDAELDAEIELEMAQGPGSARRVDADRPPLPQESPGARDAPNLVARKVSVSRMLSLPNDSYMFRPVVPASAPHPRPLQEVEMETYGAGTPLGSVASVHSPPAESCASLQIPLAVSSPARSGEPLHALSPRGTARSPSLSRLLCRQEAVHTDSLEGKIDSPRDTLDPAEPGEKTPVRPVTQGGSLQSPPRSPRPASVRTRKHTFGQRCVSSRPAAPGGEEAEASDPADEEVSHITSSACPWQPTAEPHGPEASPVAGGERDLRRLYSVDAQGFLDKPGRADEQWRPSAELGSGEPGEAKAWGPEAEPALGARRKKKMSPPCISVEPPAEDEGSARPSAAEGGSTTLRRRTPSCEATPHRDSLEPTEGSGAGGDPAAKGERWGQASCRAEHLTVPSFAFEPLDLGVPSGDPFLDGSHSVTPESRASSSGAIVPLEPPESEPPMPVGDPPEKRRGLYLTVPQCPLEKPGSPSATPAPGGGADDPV
With O=C(Nc1cccc2ncccc12)c1ccc(-c2ccc(Cl)cc2Cl)o1 the B-score was -0.641.
In the case of O=C(CCCn1c(SCC(=O)c2ccc(F)cc2)nc2ccccc2c1=O)NCc1ccco1, the B-score was -2.82.
For Cc1cc(C(=O)NCCCc2ccccc2)no1, the B-score was 0.538.
In the case of COCCNC(=O)Cn1cc(C(=O)c2cccs2)c2ccccc21, the B-score was 0.167.
In the case of CCCC(=O)NC(Nc1ccccc1OC)C(Cl)(Cl)Cl (configuration not stated), the B-score was 0.143.
O=C(NC(Nc1nc2ccc([N+](=O)[O-])cc2s1)(C(F)(F)F)C(F)(F)F)c1ccccc1 was tested, and the B-score was -8.17 (active).
CCOc1ccc2[nH]c(=O)c(CN(Cc3nnnn3Cc3ccccc3)CC3CCCO3)cc2c1 (configuration not stated) was tested, and the B-score was -0.479.
In the case of Cc1n[nH]c(=S)n1/N=C/c1ccc(Br)o1, the B-score was 0.825.
Work on O=C(NCCc1ccccc1)/C(=C\c1ccc([N+](=O)[O-])cc1)NC(=O)c1ccccc1 yielded a B-score of 0.653.
In the case of Cc1ccc(C(=O)Nc2ccc3c(c2)OCO3)cc1S(=O)(=O)N1CCCCC1, the B-score was -5.28 (active).
Cc1ccc(C)c(NC(=O)C2Cc3ccccc3CN2C(=O)OCc2ccccc2)c1 (configuration not stated) was tested, and the B-score was -6.09 (active).
COc1ccc(C2/C=C\CN(CC(C)C)CC(=O)N2Cc2ccc(F)cc2)cc1 (configuration not stated) was tested, and the B-score was -0.399.
Compound O=C(CCCn1c(=O)[nH]c2cc(Cl)ccc2c1=O)NCCN1CCN(c2ccccc2)CC1 has a B-score of 0.27.
Compound O=C(CN1CCN(S(=O)(=O)/C=C/c2ccccc2)CC1)NC(=O)NCc1ccco1 has a B-score of 0.253.
With CC1=NN(C(=O)Cc2ccc(C)cc2)C(O)(c2cccnc2)C1 (configuration not stated) the B-score was 0.437.
Cc1nc(SCC(=O)c2ccccc2)c([N+](=O)[O-])[nH]1 gave a B-score of 0.184.
CC(C)(C)n1nnnc1C(c1ccc(F)cc1)N1CCN(Cc2ccc3c(c2)OCO3)CC1 (configuration not stated) showed a B-score of -3.16.
N#Cc1ccc(-c2ccc(F)cc2)nc1Sc1ccccc1 showed a B-score of -0.0447.
O=C(NC1(C(F)(F)F)N=C2SCCN2C1=O)c1ccco1 (configuration not stated) was tested, and the B-score was 0.645.
COC(=O)C1=C(C(=O)OC)[C@@H]2N(C)c3ccccc3[C@@]23C[C@@H](C(=O)OC)N(C(C)=O)C3=N1 gave a B-score of 0.294.
O=C1C(=O)N(CCN2CCOCC2)C(c2ccccn2)/C1=C(/O)c1ccc(Cl)cc1 (configuration not stated) gave a B-score of -0.156.
COc1ccc(-n2c(Cc3cccn3C)nnc2SCC(=O)Nc2cc(C)cc(C)c2)cc1 was tested, and the B-score was -8.52 (active).
Work on Cc1ccc(C(C(=O)NCc2ccco2)N(CC2CCCO2)C(=O)Cn2nnc3ccccc32)cc1 (configuration not stated) yielded a B-score of 0.195.
With O=C(CN1CCCCCC1)N1c2ccccc2Sc2ccc(C(F)(F)F)cc21 the B-score was -4.47 (active).
Work on CCOc1ccc(Nc2nc(Cc3nnc(SCC(=O)NC4CCCC4)n3C)cs2)cc1 yielded a B-score of -0.148.
In the case of O=C(O)CC(c1ccccc1)n1cnnn1 (configuration not stated), the B-score was 0.533.
Cc1cc(NC(=O)CCC(=O)N(CC(=O)NCC2CCCO2)c2ccccc2C)no1 (configuration not stated) gave a B-score of 0.22.
